High-throughput results (PubChem)
Compounds with a hit are over-represented: about 2.4% of the library has one in this group of screens.
M1 PAM: potentiates human M1 receptor response to acetylcholine; CHO-K1 hM1, Fluo-8 calcium fluorescence, ACh EC20; 0% = ACh EC20, 100% = maximal ACh; activation, % at 3 µM; 360,000 tested, 0.088% active; AID 588819; in the data active = activation above about 19%, passing the limit was not always enough
Target sequence (P11229 whole entry, looked up): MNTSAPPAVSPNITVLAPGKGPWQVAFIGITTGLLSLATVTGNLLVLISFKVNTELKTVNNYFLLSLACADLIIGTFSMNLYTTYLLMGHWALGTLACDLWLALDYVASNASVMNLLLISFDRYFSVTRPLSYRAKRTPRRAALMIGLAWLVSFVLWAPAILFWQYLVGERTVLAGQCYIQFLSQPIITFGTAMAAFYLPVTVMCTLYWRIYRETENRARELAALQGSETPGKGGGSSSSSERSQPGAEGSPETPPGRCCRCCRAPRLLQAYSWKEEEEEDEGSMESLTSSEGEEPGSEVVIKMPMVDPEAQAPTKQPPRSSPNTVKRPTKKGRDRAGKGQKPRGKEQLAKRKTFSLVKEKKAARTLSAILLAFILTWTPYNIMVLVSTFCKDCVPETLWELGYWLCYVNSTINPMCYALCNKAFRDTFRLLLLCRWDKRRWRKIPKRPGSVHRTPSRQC
CHO-K1 Ca ag: M1 agonist counterscreen hit in parental CHO-K1 cells. Fluo-8 calcium fluorescence; scaled to maximal ATP response, vehicle zero. activation, % at 3 µM. 360,000 tested, 0.48% active; in the data active = activation above about 15%;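 note: untransfected CHO-K1 host cells lacking M1 receptor as counterscreen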
CHO-K1 Ca antag: M1 antagonist counterscreen hit in parental CHO-K1 cells; inhibition, % at 3 µM; 360,000 tested, 0.6% active; ATP-induced calcium, Fluo-8 fluorescence; AID 602250;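 active = inhibition above a per-plate cutoff, the plate's mean sample inhibition plus 3 SD, cut at about 24% in these data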;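 note: 0% = DMSO plus EC80 ATP and 100% = DMSO alone without ATP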
CHO-K1 Ca PAM: counter-screen for M1 PAMs: effect in parental CHO-K1 cells; ATP EC20, Fluo-8 calcium fluorescence; 0% at ATP EC20, 100% at ATP max; activation, % at 3 µM; 360,000 tested, 0.02% active; AID 602247;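 active = activation above the run cutoff, the mean activation of all test compounds plus 3 SD, cut at about 40% in these data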;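 note: peak over basal fluorescence ratio in a 140 s read after ATP addition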
M1 ag: agonists of human M1 muscarinic receptor; P11229; CHO-K1 hM1, Fluo-8 calcium fluorescence, agonist mode; 0% DMSO, 100% acetylcholine EC100; activation, % at 3 µM; 360,000 tested, 0.33% active;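 active = activation above the run's mean compound activation plus 3 SD, cut at about 16% in these data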;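 note: peak over basal fluorescence ratio within a 140 s kinetic read after compound addition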
M1 antag: antagonists of human M1 muscarinic receptor; AID 588852; P11229; 360,000 tested, 1.3% active; inhibition, % at 3 µM; CHO-K1 hM1, Fluo-8 calcium fluorescence, ACh EC80 antagonist;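 active = percent inhibition above its own plate's cutoff, namely the mean of that plate's compound wells plus 3 SD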;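 note: peak over basal fluorescence ratio during 140 s after agonist addition; 0% = ACh EC80 plus DMSO and 100% = DMSO alone without agonist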
Starred values were filed as active, the others as inactive; / = no result given.

SMILES | M1 PAM | CHO-K1 Ca ag | CHO-K1 Ca antag | CHO-K1 Ca PAM | M1 ag | M1 antag
O=C(C[n+]1cccc(Br)c1)c1ccccc1 | 14.1 | 1.2 | 0.3 | 9.7 | -6.7 | -9.0
O=C(COc1cc2oc(=O)cc(-c3ccccc3)c2cc1Cl)NCCN1CCOCC1 | 5.6 | 1.5 | -5.6 | -3.7 | -3.4 | -5.9
Cc1ccc2c(c1)C(=O)N1[C@H]3c4cc(Cl)ccc4OC[C@@H]3[C@H](c3ccccc3)[C@]1(C)C(=O)N2 | -4.0 | 0.2 | -7.8 | -3.7 | -2.1 | -2.9
COc1ccc(NC(=O)C(CC(=O)O)C(C)c2ccccc2)cc1 (stereo not given) | 8.7 | -0.2 | 17.6 | -12.7 | -3.1 | 1.3
CCN1CCN(c2cc(C)c3cc(NC(=O)Cc4ccc(OC)c(OC)c4)ccc3n2)CC1 | 10.2 | -0.7 | 28.4* | 1.0 | -7.2 | -14.8
COc1ccc(Nc2nc(N)nc(CN3CCC(Cc4ccccc4)CC3)n2)cc1 | -26.6 | 0.8 | -7.6 | 14.3 | -11.8 | 33.1*
CCC(=O)c1ccc(OCc2ccc(C(=O)c3ccccc3)cc2)cc1 | -18.8 | 11.8 | 11.0 | -8.6 | -3.1 | 51.0*
N#Cc1c(-c2cccs2)cc(-c2cccs2)[nH]c1=O | 10.0 | 1.9 | -46.6 | 39.9* | -2.8 | -14.8
Cc1ccc2c(c1)C(=O)C(=O)N2Cc1ccc(Br)cc1 | 8.6 | 0.4 | 0.6 | -8.4 | 20.8* | 0.3
CCc1ccc(NC(=O)C(CC)c2ccccc2)cc1 (stereo not given) | -5.9 | 18.9* | -4.2 | 23.7 | 26.0* | 16.7
CC(C)Nc1nnc(Sc2ccc(Cl)cc2[N+](=O)[O-])s1 | 6.7 | 1.4 | -14.7 | 14.2 | -6.2 | -13.7
CC(=O)c1ccc(N2CCN(CC(O)COC(c3ccccc3)c3ccccc3C)CC2)cc1 (stereo not given) | -32.9 | 5.9 | -3.8 | 4.3 | -10.1 | 101.2*
COc1ccccc1CNC(=O)c1cccc(S(=O)(=O)N2CCN(C)CC2)c1 | -6.9 | 4.8 | 7.0 | -2.3 | -7.4 | 9.9
CC(C)(C)NC(=O)CSc1nc(Cc2ccccc2)nc2ccccc12 | 5.5 | 0.5 | -11.3 | 17.5 | -3.4 | -8.7
CN(c1cccc(NC(=O)c2cccc([N+](=O)[O-])c2)c1)S(C)(=O)=O | 5.5 | 4.0 | -4.6 | 8.6 | -3.0 | 3.0
CC1(C)CC(=O)c2ccc(OCc3ccc([N+](=O)[O-])cc3)cc2O1 | 1.1 | -0.5 | 29.8* | -19.8 | -4.2 | -7.7
CCOC(=O)c1[nH]c2ccc(F)cc2c1NC(=O)Nc1ccccc1OC | 5.0 | 16.4* | -1.3 | 9.6 | -5.0 | -9.9
O=C(CN1CCN(CN2C(=O)NC3(CCCCCC3)C2=O)CC1)Nc1ccc(F)cc1 | 8.0 | 1.6 | -16.5 | 18.8 | -3.7 | -9.2
Clc1cccc(CN2CCC(Cc3ccccc3)CC2)c1 | -16.2 | 1.7 | -32.0 | 17.0 | -10.4 | 11.1
C[C@H](CO)N1C[C@H](C)[C@@H](CN(C)S(=O)(=O)c2cccs2)Oc2ccc(NC(=O)CCC(F)(F)F)cc2C1=O | -34.5 | -0.1 | -7.0 | 9.1 | -11.6 | 57.1*
CCN1C(=O)[C@H]2[C@@H](c3ccc(C(F)(F)F)cc3)N[C@]3(CCCN(Cc4ccc(C(F)(F)F)cc4)C3=O)[C@H]2C1=O | 6.5 | 0.4 | -14.7 | 11.9 | -6.1 | -14.5
C=C1C(C(=O)Nc2ccc(OCC)cc2)C1C(=O)Nc1ccc(OCC)cc1 (stereo not given) | -1.1 | 5.4 | 0.5 | -4.1 | -3.7 | 8.4
COC1CCN(C(=O)c2ccc(OC3CCN(CCc4ccccc4)CC3)cc2)CC1 | 8.2 | 0.4 | -4.1 | 9.9 | -13.0 | -6.1
CCc1ccc(OCC(=O)Nc2ccc(-c3cc4ccccc4oc3=O)c(OC)c2)cc1 | -7.2 | 7.7 | 26.2* | 0.9 | -2.1 | 20.3
